{"source": "the supplement of paper PMC6555819"}
{"system": "VDR:RXRa (NR concentration 270 nM, RXRa partner concentration 90 nM)", "experiment": "PBM binding z-score (relative to random genomic background probes); higher = stronger binding; sequences stand for … in GC…GCGATTGACAGCGTAGAATGAAGG", "description": "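Protein-binding microarray (Agilent 4x180K custom design, double-stranded 60-nt probes: 5' GC cap, 34-nt variable region, 24-nt constant primer region; full probe sequence given). Purified or IVT nuclear receptor:RXRα heterodimers (3:1 NR:RXRα, mostly 270:90 nM) or homodimers were incubated for 1 h in PBS with 2% milk and no ligand, then detected with Alexa488 antibodies. Fluorescence from o1-orientation probes (~5 replicates averaged) was converted to z-scores against 500 random hg19 background probes. Variable regions are seed direct-repeat (DR0–DR5) sites, all their single-nucleotide variants and half-site ablations.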"}
{"sequence": "ACAGACAGGTGATGAAGCTAACTCAGGCTATCAT", "PBM binding z-score": -0.278}
{"sequence": "GTTTGTAGATCAAGGTTAAGAAAGACTAAGCTAA", "PBM binding z-score": 1.03}
{"sequence": "TTTACAGGGTCAAAGGCCAGAGTACGAATGTCGA", "PBM binding z-score": 4.79}
{"sequence": "CATACAGGGTCAGCTAGGCCAGAGTTGGGACGGC", "PBM binding z-score": 3.74}
{"sequence": "CCTTACGAGTCAAGGTTATAGCACGGGTGGTACG", "PBM binding z-score": 0.509}
{"sequence": "TCTCTGAGGACACGAAAGGTCAGAGCTCGACATC", "PBM binding z-score": 3.54}
{"sequence": "TAGCCTAGGTCAGATCGGTCCAGTATACGCTATA", "PBM binding z-score": 2.18}
{"sequence": "TTACCAAGGTGAAGGTCGTTGGTCCCTCTGTAGA", "PBM binding z-score": 0.994}
{"sequence": "CCTACTGGGCCATTCAGAGGTAATTGATCATATG", "PBM binding z-score": -0.36}
{"sequence": "GGAACGAGGGCATTCGAGTTGATCGCATGGCGAT", "PBM binding z-score": 3.61}
{"sequence": "GGTACGAGGGCATTCGAGTTGATAGCATGGCGAT", "PBM binding z-score": 3.71}
{"sequence": "CTAACTAGGTCAAGGACAGTGAATCTCCGCACGC", "PBM binding z-score": 1.3}
{"sequence": "TCATATAGGTAAACAGGGGAAAGTCCGTAAGTTA", "PBM binding z-score": 1.06}
{"sequence": "ACAGACAGGTGATGAAGGTAGCTCAGGCTATCAT", "PBM binding z-score": -0.287}
{"sequence": "TCAGACAGTTGAAGGTAACTCAGGTACGCAGTCG", "PBM binding z-score": 1.03}
{"sequence": "AGAATGAGGTTATACGTAGACCAGGGAAGAAAGT", "PBM binding z-score": 1.18}
{"sequence": "CGTCCTAGGTCAATGCTAGGTCAGTGAAAGCATT", "PBM binding z-score": 3.02}
{"sequence": "CAAACTAGGTCACCGGAAGGTAAAAGTCCGCATG", "PBM binding z-score": 2.84}
{"sequence": "CAAACTAGGTCAAGGTAAAAGTCGGTTTGTGCCA", "PBM binding z-score": 1.79}
{"sequence": "TCTATTAGTTGATGGGCAACCGACGAGTCCGTTT", "PBM binding z-score": 0.542}
{"sequence": "CAAACTAGCTCACAGAGGTCAAAGTCCGTGCGTA", "PBM binding z-score": 5.02}
{"sequence": "TCTCGGAGCACACGAAGGTCAGAGCTTTCCAGAG", "PBM binding z-score": 0.634}
{"sequence": "TCTCGGAGGAAACGAAGGTCAGAGCTTTCCAGAG", "PBM binding z-score": 0.66}
{"sequence": "AGAACGAGGGCACGATGAGTTGATAGCAGAGTAG", "PBM binding z-score": 2.32}
{"sequence": "TCTAGTAGGTTACCAATGGGGCATTCAGCTTTCT", "PBM binding z-score": 0.81}
{"sequence": "ATCTCTAGGTAAAGTTCAATGAAAGATCGATAGA", "PBM binding z-score": 2.5}
{"sequence": "TCTTGTAGATCAATAGAGGTTAAGAAGGTGCGCT", "PBM binding z-score": 1.91}
{"sequence": "ATCGAAAGGTCGACGAGGTGAGTACACACCGTTT", "PBM binding z-score": 5.59}
{"sequence": "CAAACTAGGTGAAGAGGTCAAAGTCCGCTTCCCG", "PBM binding z-score": 4.67}
{"sequence": "CCTAATGGGCCACGAAAGGTCATTGATTCAGTGA", "PBM binding z-score": 4.33}
{"sequence": "AGAATGAGTTTACCAAAGATCAGGGAAACGCTTG", "PBM binding z-score": 1.05}
{"sequence": "ATGTCTAGGTAACAAGTTCAGTGAAAGAGAGGAC", "PBM binding z-score": 2.14}
{"sequence": "CCTTACGGGTCACTCCAGGTGATAGCATCGGAGT", "PBM binding z-score": 3.34}
{"sequence": "TCTTGTAGATCAGCAGGTTCAGAAAGCTGGCCAA", "PBM binding z-score": 3.4}
{"sequence": "TCATATAGGTATAGGTGAAAGTCGAACGATATGA", "PBM binding z-score": 0.632}
{"sequence": "CCGACTGGGGCAAGGTTAACATAACGCACAGCCA", "PBM binding z-score": 0.295}
{"sequence": "TCGAGTAGGTTACCAATGGGGCATTCACCTTTCT", "PBM binding z-score": 0.284}
{"sequence": "CCGAGTAGGTTATGGGGCATACAGGCAACGGTGA", "PBM binding z-score": 0.117}
{"sequence": "GCTGCTAGGTCAACTGATGGTCCGCTAAAGCTCG", "PBM binding z-score": 1.31}
{"sequence": "CGTCAAAGTTCAACTAAGGAAACGTAAAGCACGC", "PBM binding z-score": 4.16}
